Only some compounds are listed: those with a hit (about 4.8% of all), similar ones and a draw of the others.
Calb FLC = affects C. albicans growth with fluconazole | C. albicans CaCi-2 (fluconazole-resistant clinical isolate) + fluconazole, Alamar Blue growth, 48 h | growth inhibition, % (concentration not given with the values) | 300,000 tested, 0.57% active;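 active = growth inhibition above about 58% in most replicates, limit read from the data, passing the limit was not always enough; inconclusive = exactly half the replicates above a set limit; inactive = most replicates below a set limit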;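 also: all wells also contain fluconazole at 8 µg/ml as a sub-toxic cotreatment; 0% = median of DMSO wells and 100% = median of geldanamycin control wells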
Mdm2-MdmX inh = disrupts the human Mdm2-MdmX interaction; O15151+Q00987; SaOS-2 split-luciferase Mdm2/MdmX complementation, luminescence; inhibition, % at 8 µM; 330,000 tested, 3% active; AID 485346;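 active = inhibition of at least 50% at 8 µM in the primary screen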
Target sequence (O15151 whole entry, looked up): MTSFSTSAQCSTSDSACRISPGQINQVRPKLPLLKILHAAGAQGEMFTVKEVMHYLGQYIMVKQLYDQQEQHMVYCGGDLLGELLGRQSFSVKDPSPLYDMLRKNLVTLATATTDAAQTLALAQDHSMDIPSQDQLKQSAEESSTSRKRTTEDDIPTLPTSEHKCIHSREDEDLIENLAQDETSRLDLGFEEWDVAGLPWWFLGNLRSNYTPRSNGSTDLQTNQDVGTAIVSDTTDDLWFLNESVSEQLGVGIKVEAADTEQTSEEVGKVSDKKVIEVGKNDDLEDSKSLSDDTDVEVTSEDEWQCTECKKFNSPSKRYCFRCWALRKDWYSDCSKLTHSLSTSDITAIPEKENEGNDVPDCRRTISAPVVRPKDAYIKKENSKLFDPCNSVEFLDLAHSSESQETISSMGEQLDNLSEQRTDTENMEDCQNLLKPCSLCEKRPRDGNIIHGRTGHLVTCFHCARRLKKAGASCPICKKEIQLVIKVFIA
Target sequence (Q00987 whole entry, looked up): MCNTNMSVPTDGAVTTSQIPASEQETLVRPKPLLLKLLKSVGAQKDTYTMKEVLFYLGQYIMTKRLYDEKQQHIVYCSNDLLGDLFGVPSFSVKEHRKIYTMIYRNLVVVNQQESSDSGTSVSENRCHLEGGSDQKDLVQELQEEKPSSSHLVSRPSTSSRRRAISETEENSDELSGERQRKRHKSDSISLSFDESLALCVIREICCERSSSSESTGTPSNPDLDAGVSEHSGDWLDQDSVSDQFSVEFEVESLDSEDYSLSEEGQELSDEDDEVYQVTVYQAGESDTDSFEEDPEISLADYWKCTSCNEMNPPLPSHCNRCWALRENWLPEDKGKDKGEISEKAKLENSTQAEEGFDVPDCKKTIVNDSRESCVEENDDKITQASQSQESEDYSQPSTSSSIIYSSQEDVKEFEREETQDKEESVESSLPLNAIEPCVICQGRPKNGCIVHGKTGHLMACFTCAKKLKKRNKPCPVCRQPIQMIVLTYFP
CSC inhib = cancer stem cell inhibition; cancer stem cell-like cells viability, luminescence; AID 2717; inhibition, % at 7.5 µM; 300,000 tested, 1.1% active; in the data active = inhibition above about 75%; inconclusive = no clear call, values can overlap the other calls; tested in HMLE shEcad cells
MPTP inh = blocks calcium-induced mitochondrial swelling; inhibition, % at 10 µM; AID 602449; 360,000 tested, 1.4% active; isolated mouse mitochondria, Ca2+ swelling absorbance, 30 min;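 active = inhibition of 50% or more, scaled per plate between neutral and stimulator controls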;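 also: 0% = DMSO wells given calcium and 100% = 1 mM EGTA wells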
Beta apoptosis = beta cell apoptosis inhibition; 300,000 tested, 0.8% active; INS-1E cytokine-induced death, ATP luminescence, 48 h; percent of positive-control rescue, neutral wells zero; AID 435005; protection from apoptosis, % (test concentration not listed);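 active = Every replicate reaches about 75%, or at least half do and their mean reaches it too, limit read from the data; inconclusive = At least half of replicates reach the limit but their mean does not; inactive = Under half of replicates reach the limit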;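 also: 0% = cytokine-treated negative control wells and 100% = positive control rescue; higher means more ATP so stronger rescue from cytokine killing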
Starred values were filed as active, the others as inactive.

CCCNC(=O)C1(C)CCN(Cc2ccc(C(=O)OCC)cc2)C1 (stereo unspecified) was read as MPTP inh -1.
For O=C(NCC1CCCO1)c1cccc(S(=O)(=O)N2CCOCC2)c1 (stereo unspecified) the results were Calb FLC 1, Mdm2-MdmX inh 36, CSC inhib -4, MPTP inh 0 and Beta apoptosis -5.
For O=C(N/N=C/c1cc(Br)cc(Br)c1O)c1ccncc1 the results were Calb FLC inconclusive, Mdm2-MdmX inh 18, CSC inhib -6 and Beta apoptosis 79*.
`C=C(C)C(=O)N1CC2(CC(c3cccc(NC(=O)CC(c4ccccc4)c4ccccc4)c3)=NO2)C[C@H]1C(N)=O` (stereo partly specified) gave Calb FLC 16, Mdm2-MdmX inh 13, CSC inhib 14, MPTP inh 0 and Beta apoptosis 2.
For CC1(C(=O)NS(=O)(=O)c2ccccc2Cl)CCN1C(=O)c1ccco1 (stereo unspecified) the results were MPTP inh 0.
COc1ccc(-c2csc(C(C)(O)c3cccnc3)n2)cn1 (stereo unspecified) was read as MPTP inh 0.
COc1ccc(C(c2c(O)ccc3ccccc23)N2CCOCC2)c(OC)c1 (stereo unspecified) was read as Calb FLC 87*, Mdm2-MdmX inh -28, CSC inhib 101*, MPTP inh 5 and Beta apoptosis -16.
For COC1=CC(=O)C(O)=C(CCCCCCC/C=C/CCCCCCCC2=C(O)C(=O)C=C(OC)C2=O)C1=O the results were Calb FLC 81*, Mdm2-MdmX inh 7, CSC inhib -4, MPTP inh 8 and Beta apoptosis -2.
CC(=NNC(=O)c1ccncc1)c1ccccc1Cl was read as MPTP inh 0.
Screening Cc1ccc2[nH]c3c(NCc4ccccc4)ncnc3c2c1 returned Calb FLC -5, Mdm2-MdmX inh 13, CSC inhib 37 and Beta apoptosis 29.
For COc1ccc(-c2sc3cc(OC)c(OC)cc3c2C#CC(C)(C)O)cc1 the results were Mdm2-MdmX inh 46, CSC inhib 17, MPTP inh -2 and Beta apoptosis 3.
Screening O=C(Nc1ccc(OC(F)(F)F)cc1)C1CCCN(C(=O)c2ccc(Cl)cc2)C1 (stereo unspecified) returned Mdm2-MdmX inh 50, CSC inhib 15, MPTP inh 3 and Beta apoptosis 3.
For Cc1c(C)n(CCc2ccccc2)c2ncnc(NCCCN(C)C)c12 the results were Calb FLC -4, Mdm2-MdmX inh 22, CSC inhib 76*, MPTP inh -1 and Beta apoptosis 3.
`CC(OC(=O)C1CCCC1)C(=O)Nc1ncc(Cl)cc1Cl` (stereo unspecified) gave Mdm2-MdmX inh -5, CSC inhib -18, MPTP inh 0 and Beta apoptosis -3.
Cc1oc(CC(C)C)cc1C(=O)Nc1cccc2ccccc12 was read as Calb FLC 19, Mdm2-MdmX inh 26, CSC inhib 80*, MPTP inh 4 and Beta apoptosis -4.
CC(C)(C)c1ccc(/C=C/C(=O)c2ccc(NC3=NCCCS3)cc2)cc1 was read as Mdm2-MdmX inh 18, CSC inhib 99*, MPTP inh 10 and Beta apoptosis 45.
For CCCn1c(=N)n(CC(=O)c2ccc(Cl)cc2)c2ccccc21 the results were Calb FLC 17, Mdm2-MdmX inh 6, CSC inhib 24, MPTP inh 2 and Beta apoptosis 13.
Screening COc1ccccc1-c1cnc(C(O)c2cc(C)ccc2C)[nH]1 (stereo unspecified) returned MPTP inh 5.
O=C(CC1CC2CCC1C2)Nc1nc(-c2ccccn2)cs1 (stereo unspecified) was read as Calb FLC 87*, Mdm2-MdmX inh 22, CSC inhib -1, MPTP inh -2 and Beta apoptosis 14.
O=C(c1ccccc1)c1ccc2nc(-c3ccc(NC(=O)c4ccccc4Br)cc3)[nH]c2c1 was read as Calb FLC 76*, Mdm2-MdmX inh 29 and MPTP inh -1.
Screening Cc1cc(Br)c2c(c1)[C@](O)(c1cn(C)c3ccccc13)C(=O)N2C returned MPTP inh -1.
For Cc1ccc(C(=O)CC(=O)c2ccccc2C)c(O)c1 the results were Calb FLC 81*, Mdm2-MdmX inh 34, CSC inhib 26, MPTP inh -2 and Beta apoptosis 4.
Screening CCOC(=O)c1c(NC(=O)CN2CCN(C)CC2)sc(C(=O)Nc2ccccc2)c1C returned Calb FLC 2, Mdm2-MdmX inh 43, CSC inhib 79*, MPTP inh -2 and Beta apoptosis 5.
COc1ccccc1N1CCN(S(=O)(=O)CCNC(=O)c2cccc(F)c2)CC1 was read as Calb FLC 7, Mdm2-MdmX inh 19, CSC inhib -8, MPTP inh -1 and Beta apoptosis 3.
CC(=O)Nc1ccc(C23CC4CC(CC(C4)C2)C3)cc1 was read as Calb FLC -25, Mdm2-MdmX inh 8, CSC inhib 23, MPTP inh 1 and Beta apoptosis 1.
Screening C[C@@H]1CC=C[C@H]2[C@H]1C(=O)N(Cc1ccccc1)[C@H]2c1ccc(F)c(-c2ccc(N(C)C)cc2)c1 returned Calb FLC 4, Mdm2-MdmX inh 33, CSC inhib 33, MPTP inh 2 and Beta apoptosis 1.
For C(/CCc1ccccc1)=N\Nc1nc2ccccc2[nH]1 the results were Calb FLC -17, Mdm2-MdmX inh 45, CSC inhib -2, MPTP inh -1 and Beta apoptosis 88*.
COc1cccc2cc(CC(=O)c3ccc(C)cc3C)c(=O)oc12 was read as Calb FLC -1, Mdm2-MdmX inh -7, CSC inhib 1, MPTP inh 2 and Beta apoptosis 9.
`COc1cc(/C=C/C(=O)Nc2ccc(C)cc2)cc(OC)c1OC` gave Calb FLC -5, Mdm2-MdmX inh -5, CSC inhib 3, MPTP inh -1 and Beta apoptosis 3.
Screening N#Cc1ccc(Oc2cnccn2)cc1 returned Calb FLC 11, Mdm2-MdmX inh 8, CSC inhib -2, MPTP inh -2 and Beta apoptosis -2.
Screening COC(=O)c1c(NC(=O)CN(C)CC(=O)Nc2ccc(C)cc2)sc2c1CCC(C)C2 (stereo unspecified) returned Mdm2-MdmX inh 17, MPTP inh -2 and Beta apoptosis -2.
Cc1cccc(NC(=S)N/N=C/c2c[nH]c3ccccc23)c1 was read as Calb FLC 5, Mdm2-MdmX inh 44, CSC inhib 79*, MPTP inh 4 and Beta apoptosis 19.
`CC(=O)c1cccc(S(=O)(=O)NCCC(=O)NC2CCCCCC2)c1` gave Mdm2-MdmX inh 17, MPTP inh 0 and Beta apoptosis -4.
For COC(=O)[C@@]12C[C@@H](CC(=O)NCCCCc3ccccc3)C(=O)N(Cc3ccco3)C1=CCC(C)(C)C2 the results were MPTP inh 7.
`CN1C(=O)/C(=C/c2cccc(Cl)c2)Sc2ccc(C(=O)NCc3cccnc3)cc21` gave Calb FLC -2, Mdm2-MdmX inh 14, CSC inhib 96*, MPTP inh 7 and Beta apoptosis 13.

Screening results (PubChem)
